High-throughput results from PubChem.
FLuc counter – qHTS profiling assay for firefly luciferase inhibitor/activator using purifed enzyme and Km concentrations of substrates (counterscreen for miR-21 project); Luciferin 4-monooxygenase (Photinus pyralis), P08659; purified FLuc, Km substrates, luminescence inhibition; Potency, µM (doses to about 57.5 µM), actives largely listed as inhibitors; hit rate 6.9% among 360,000; also: nearly all actives have a fitted effect of over 55% in size
Target sequence (P08659 whole entry, looked up): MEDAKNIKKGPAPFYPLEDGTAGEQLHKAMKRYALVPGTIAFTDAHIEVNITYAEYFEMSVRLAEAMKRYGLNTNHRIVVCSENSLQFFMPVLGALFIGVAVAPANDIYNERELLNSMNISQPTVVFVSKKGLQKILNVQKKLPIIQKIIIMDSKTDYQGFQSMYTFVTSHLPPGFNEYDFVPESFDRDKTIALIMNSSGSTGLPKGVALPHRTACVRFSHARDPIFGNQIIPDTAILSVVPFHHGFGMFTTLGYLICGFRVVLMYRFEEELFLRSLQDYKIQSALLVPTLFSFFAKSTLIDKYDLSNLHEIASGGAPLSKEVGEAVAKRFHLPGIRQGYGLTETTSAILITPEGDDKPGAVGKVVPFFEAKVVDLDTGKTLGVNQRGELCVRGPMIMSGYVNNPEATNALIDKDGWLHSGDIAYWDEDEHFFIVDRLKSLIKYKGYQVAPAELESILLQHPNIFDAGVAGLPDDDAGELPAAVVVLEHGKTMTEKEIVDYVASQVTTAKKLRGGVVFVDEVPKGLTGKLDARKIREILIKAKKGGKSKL
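Biochemical qHTS of compounds, final roughly 60 µM downward over six points, against 10 nM purified firefly luciferase using Km concentrations of substrates (10 uM D-luciferin, 10 uM ATP) in Tris acetate pH 7.5 buffer; luminescence output.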
ELG1 DNA repair – qHTS screen for small molecules that inhibit ELG1-dependent DNA repair in human embryonic kidney (HEK293T) cells expressing luciferase-tagged ELG1. AID 504467, 2011. hit rate 2.3% among 330,000. Potency, µM (titrated, usually from 46.1 µM), actives largely listed as inhibitors. HEK293T ELG1-luciferase reporter, luminescence, 16 h; DNA damage induced by 5-fluorouridine; also: nearly all actives have a fitted effect of over 55% in size
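Overnight (16 hr) co-exposure of 2,000 cells/well to 5-fluorouridine and compound at 37 °C preceded detection. Luciferase was quantified via ONE-Glo luminescence; loss of signal denotes inhibition.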
NPC1 promoter act – qHTS Assay for NPC1 Promoter Activators. Huh7 NPC1 promoter luciferase reporter, 24 h. Potency, µM (top dose mostly 9.22 µM), actives largely listed as activators. hit rate 2.4% among 320,000; also: nearly all actives have a fitted effect of over 60% in size
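Cells: Huh7 expressing luciferase under the NPC1 promoter, 1500/well. Seeded 2 h, compound added, incubated 24 h at 37 °C. Luciferase reagent, 10 min ambient, then luminescence.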
SMN2 splice enh – qHTS Assay for Enhancers of SMN2 Splice Variant Expression; hit rate 2.8% among 210,000; Potency, µM (doses to about 46.1 µM), most hits filed as activators; AID 1458, 2008; HEK293 SMN2-luciferase splicing reporter, luminescence, 30-36 h; also: nearly all actives have a fitted effect of over 55% in size
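qHTS luciferase splicing reporter: luminescence rises when SMN2 exon 7 is included in transfected HEK293 cells. Compound exposure lasted 30-36 h at 37C, with 4.5 mM final sodium butyrate as control, followed by a ONE-Glo read.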
ELG1 genotoxic – qHTS screen for small molecules that induce genotoxicity in human embryonic kidney (HEK293T) cells expressing luciferase-tagged ELG1 | AID 504466, 2011 | hit rate 1.3% among 330,000 | Potency, µM (top dose mostly 46 µM), usual class: activators | HEK293T ELG1-luciferase reporter, luminescence, 16 h; also: nearly all actives have a fitted effect of over 60% in size
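DMSO vehicle served as control against compound-treated ELG1-luciferase HEK293T cells; exposure lasted 16 hr at 37 °C and 5% CO2, followed by ONE-Glo luminescence detection after 30 min.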
Rab9 prom act – qHTS Assay for Rab9 Promoter Activators; Potency, µM (highest dose often 9.22 µM), usual class: activators; AID 485297, 2010; Huh7 Rab9 promoter-luciferase reporter, luminescence, 24 h; hit rate 2.8% among 320,000; also: nearly all actives have a fitted effect of over 60% in size
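Huh7 reporter line, Rab9 promoter upstream of luciferase. Compound exposure 24 h at 37 °C in reduced-serum medium with 10% FBS. Read-out: luminescence.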
Of the large screens only hits and unclear results are named; the others gave an inactive call. Shown are actives, neighbours in structure and some others; about 9.3% of the full set was active somewhere. Calls follow the shape of the dose curve; as a rule, active = well fitted curve in the direction sought with a large enough effect; inconclusive = small, poorly fitted or top-dose-only effect, or another doubt; inactive = no such curve, though single readings can be large; an effect the other way counts as inactive or inconclusive.

COC(=O)C1=C(C(C)=O)C(c2ccc(C(=O)OC)cc2)n2nnnc2N1 (stereo unspecified)	none
O=C(CN1CCCCCC1)Nc1ccccc1[N+](=O)[O-]	none (no result: SMN2 splice enh)
O=c1c2ccccc2oc2ccc(Oc3ccccc3)cc12	FLuc counter 4.3µM, ELG1 DNA repair inconclusive, NPC1 promoter act 2.8µM, ELG1 genotoxic inconclusive, Rab9 prom act 1.8µM (no result: SMN2 splice enh)
COc1cc(Cl)c(C)cc1NC(=O)COc1ccc(C)nc1[N+](=O)[O-]	ELG1 DNA repair inconclusive, NPC1 promoter act inconclusive, Rab9 prom act 3.98µM (no result: SMN2 splice enh)
CCOC(=O)CNC(=O)CSc1nnc(NC(=O)c2ccc(C)cc2)s1	FLuc counter 0.6µM, ELG1 DNA repair inconclusive, NPC1 promoter act 1.8µM, SMN2 splice enh 5µM, ELG1 genotoxic inconclusive, Rab9 prom act 0.56µM
CCCCc1ccc(-c2csc(/C(C#N)=C\c3ccco3)n2)cc1	none
COC(=O)CCN(C(=O)c1cc(OC)c(OC)c(OC)c1)c1ccccn1	none
CN(C)c1ccc(/C=N/n2c(-c3cccnc3)n[nH]c2=S)cc1	FLuc counter inconclusive
COc1cc(C2Nc3cccc4cccc(c34)N2)ccc1OC(C)=O	FLuc counter 12µM
COc1cc2c(cc1OC)CN(C(=O)CN1C(=O)NC3(CCC(C)CC3)C1=O)CC2 (stereo unspecified)	none (no result: SMN2 splice enh)
NNC(=O)c1cc2c(s1)-c1cc(Cl)ccc1SC2	FLuc counter inconclusive, ELG1 DNA repair inconclusive (no result: SMN2 splice enh)
O=C(Oc1ccc2ccc(O)cc2c1)c1ccccc1Cl	FLuc counter 2.4µM, ELG1 DNA repair inconclusive, ELG1 genotoxic inconclusive (no result: SMN2 splice enh)
Cc1ccc(C(=O)N[C@H](C(=O)Nc2cc(Cl)cc(Cl)c2)C(C)C)cc1	none
Cc1ccc(N2C(=O)c3ccccc3C2C(=O)c2ccc(O)cc2O)cc1 (stereo unspecified)	SMN2 splice enh inconclusive
N#C/C(=N/Nc1ccc([N+](=O)[O-])cc1)C(=N)N1CCCCC1	FLuc counter 9.5µM, ELG1 DNA repair inconclusive, NPC1 promoter act 1µM, SMN2 splice enh 3.2µM, ELG1 genotoxic inconclusive, Rab9 prom act 0.56µM
COc1cc2ncc(-c3ccccc3)nc2cc1OC	SMN2 splice enh 28µM (no result: FLuc counter, ELG1 DNA repair, NPC1 promoter act, ELG1 genotoxic, Rab9 prom act)
COc1cc(OC)c(OC)cc1CN1CCN(c2ccc(F)cc2)CC1	none (no result: SMN2 splice enh)
CC(=O)NC1=NC(=O)/C(=C/c2cc(C)n(-c3ccc(NC(C)=O)cc3)c2C)S1	FLuc counter 5.4µM, ELG1 DNA repair inconclusive, NPC1 promoter act inconclusive, Rab9 prom act inconclusive
CCCCOC(=O)Nc1ccc2c(C)cc(=O)oc2c1	FLuc counter 6µM, ELG1 DNA repair inconclusive, NPC1 promoter act 1.8µM, SMN2 splice enh 11µM, ELG1 genotoxic 18µM, Rab9 prom act 1.4µM
CC1(C)Cc2c(cnn2-c2ccc(F)cc2)C(NC(=O)c2ccoc2)C1 (stereo unspecified)	none (no result: SMN2 splice enh)
O=C(NC(=S)Nc1ccc(CN2CCOCC2)cc1)c1ccc2c(c1)OCCO2	FLuc counter 17µM, ELG1 DNA repair inconclusive, NPC1 promoter act inconclusive (no result: SMN2 splice enh)
O=C(O)c1ccc(NCc2ccc(Br)cc2)cc1	FLuc counter inconclusive (no result: SMN2 splice enh)
COc1ccc(/C=C2\CCC/C(=C\C=N\N(C)C)C2=O)cc1	FLuc counter 10.7µM
CCCCOc1ccc(C(=O)Nc2ccc(N3CCN(C)CC3)cc2)cc1	none
Cc1ccc(C(=O)COC(=O)c2n[nH]c(=O)c3ccccc23)cc1	FLuc counter 6µM
CCN(CC)S(=O)(=O)c1ccc(N2CCOCC2)c(NC(=O)c2ccc(F)cc2)c1	ELG1 DNA repair inconclusive
COc1cc(Cl)ccc1OCc1cc(C(=O)N2C[C@@H]3CCC[C@H]2C3)no1	FLuc counter 9.5µM, ELG1 DNA repair inconclusive, NPC1 promoter act 3.2µM, ELG1 genotoxic 2.9µM, Rab9 prom act 4µM (no result: SMN2 splice enh)
Cc1ccccc1-c1nc2cc(NC(=O)C3CC3)ccc2o1	FLuc counter 1.7µM, ELG1 DNA repair inconclusive, NPC1 promoter act 0.45µM, ELG1 genotoxic 4.6µM, Rab9 prom act 0.5µM (no result: SMN2 splice enh)
O=C(Nc1ccc(Cn2cccn2)cc1)c1ccc(COc2ccccc2Br)cc1	FLuc counter 17µM
